# Test results published in PubChem BioAssay AID1159580 (chemical genetic matrix, 2015).
# Screen size: about 5,500 compounds; about 2,000 (36%) were called active. Roughly 18% stayed inconclusive and do not appear here. The list shows a part of the results. A number with no mark means an inactive call. No stated cut-off is given here; in the data, active means normalized growth mostly below about 0.91 (no sharp cut-off); inconclusive means no clear call, values can overlap the other calls; inactive means mostly above about 0.92.
# Assay: chemical genetic growth profiling, strain panel (AID 1159580);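 further: tested at 20 µM; growth read once vehicle control cultures reached saturation at 30 °C; 1 = growth at the plate median or of vehicle wells; lower values mean less growth of the strain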
# Conditions: growth OD
smiles,measurement,setting,value
CN1CCC[C@@H]1CCO[C@](C)(c1ccccc1)c1ccc(Cl)cc1,normalized growth,"S. cerevisiae deletion strains, locus YJR075W, strain HOC1, active compounds read low",0.92
same,normalized growth,"S. cerevisiae deletion strains, locus YKL009W, strain mrt4, active compounds read low",0.977
same,normalized growth,"S. cerevisiae deletion strains, locus YKL068W, active compounds read low",0.992
same,normalized growth,"S. cerevisiae deletion strains, locus YKL085W, strain MDH1 (second series), active compounds read low",0.995
same,normalized growth,"S. cerevisiae deletion strains, locus YKL085W, strain MDH1, active compounds read low",0.995
same,normalized growth,"S. cerevisiae deletion strains, locus YKL160W, strain elf1, active compounds read low",0.977
same,normalized growth,"S. cerevisiae deletion strains, locus YKL190W, strain CNB1, active compounds read low",0.977
same,normalized growth,"S. cerevisiae deletion strains, locus YKR001C, strain vps1, active compounds read low",1.02
same,normalized growth,"S. cerevisiae deletion strains, locus YKR026C, strain gcn3, active compounds read low",1.02
same,normalized growth,"S. cerevisiae deletion strains, locus YKR091W, strain srl3, active compounds read low",1
same,normalized growth,"S. cerevisiae deletion strains, locus YLL001W, strain dnm1, active compounds read low",0.946
same,normalized growth,"S. cerevisiae deletion strains, locus YLL026W, active compounds read low",0.988
same,normalized growth,"S. cerevisiae deletion strains, locus YLL041C, strain sdh2, active compounds read low",0.992
same,normalized growth,"S. cerevisiae deletion strains, locus YLR027C, strain aat2, active compounds read low",0.98
same,normalized growth,"S. cerevisiae deletion strains, locus YLR039C, strain RIC1, active compounds read low",1.41 [resistant] (active)
same,normalized growth,"S. cerevisiae deletion strains, locus YLR058C, strain SHM2, active compounds read low",0.994
same,normalized growth,"S. cerevisiae deletion strains, locus YLR102C, strain apc9, active compounds read low",0.997
same,normalized growth,"S. cerevisiae deletion strains, locus YLR113W, strain HOG1, active compounds read low",0.969
same,normalized growth,"S. cerevisiae deletion strains, locus YLR221C, strain rsa3, active compounds read low",0.932
same,normalized growth,"S. cerevisiae deletion strains, locus YLR258W, strain gsy2, active compounds read low",0.977
same,normalized growth,"S. cerevisiae deletion strains, locus YLR262C, strain YPT6 (second series), active compounds read low",1.07
same,normalized growth,"S. cerevisiae deletion strains, locus YLR262C, strain YPT6, active compounds read low",1.46 [resistant] (active)
same,normalized growth,"S. cerevisiae deletion strains, locus YLR268W, strain sec22, active compounds read low",0.929
same,normalized growth,"S. cerevisiae deletion strains, locus YLR320W, strain mms22, active compounds read low",0.878
same,normalized growth,"S. cerevisiae deletion strains, locus YLR330W, strain CHS5, active compounds read low",1.02
same,normalized growth,"S. cerevisiae deletion strains, locus YLR342W, strain FKS1 (second series), active compounds read low",0.834
same,normalized growth,"S. cerevisiae deletion strains, locus YLR342W, strain FKS1, active compounds read low",0.893 (active)
same,normalized growth,"S. cerevisiae deletion strains, locus YLR357W, strain rsc2, active compounds read low",1.01
same,normalized growth,"S. cerevisiae deletion strains, locus YLR370C, strain arc18, active compounds read low",0.966
same,normalized growth,"S. cerevisiae deletion strains, locus YLR371W, strain rom2, active compounds read low",0.994
same,normalized growth,"S. cerevisiae deletion strains, locus YLR384C, strain iki3, active compounds read low",1.01
same,normalized growth,"S. cerevisiae deletion strains, locus YLR418C, strain cdc73, active compounds read low",0.682 (active)
same,normalized growth,"S. cerevisiae deletion strains, locus YML016C, strain PPZ1, active compounds read low",1.02
same,normalized growth,"S. cerevisiae deletion strains, locus YML032C, strain rad52, active compounds read low",0.98
same,normalized growth,"S. cerevisiae deletion strains, locus YML120C, strain ndi1, active compounds read low",1
same,normalized growth,"S. cerevisiae deletion strains, locus YML124C, strain tub3, active compounds read low",0.994
same,normalized growth,"S. cerevisiae deletion strains, locus YMR058W, strain fet3, active compounds read low",0.953
same,normalized growth,"S. cerevisiae deletion strains, locus YMR078C, strain ctf18, active compounds read low",0.993
same,normalized growth,"S. cerevisiae deletion strains, locus YMR125W, strain sto1, active compounds read low",0.96
same,normalized growth,"S. cerevisiae deletion strains, locus YMR129W, active compounds read low",0.99
same,normalized growth,"S. cerevisiae deletion strains, locus YMR205C, strain PFK2, active compounds read low",0.955
same,normalized growth,"S. cerevisiae deletion strains, locus YMR223W, strain ubp8, active compounds read low",0.964
same,normalized growth,"S. cerevisiae deletion strains, locus YMR231W, strain pep5, active compounds read low",1.01
same,normalized growth,"S. cerevisiae deletion strains, locus YMR263W, strain SAP30, active compounds read low",0.976
same,normalized growth,"S. cerevisiae deletion strains, locus YMR307W, strain GAS1, active compounds read low",0.92
same,normalized growth,"S. cerevisiae deletion strains, locus YNL067W, strain RPL9B, active compounds read low",0.971
same,normalized growth,"S. cerevisiae deletion strains, locus YNL071W, strain lat1, active compounds read low",0.888 (active)
same,normalized growth,"S. cerevisiae deletion strains, locus YNL128W, strain TEP1, active compounds read low",0.898
same,normalized growth,"S. cerevisiae deletion strains, locus YNL153C, strain GIM3, active compounds read low",1
same,normalized growth,"S. cerevisiae deletion strains, locus YNL183C, strain NPR1, active compounds read low",0.918
same,normalized growth,"S. cerevisiae deletion strains, locus YNL209W, strain ssb2, active compounds read low",0.877 (active)
same,normalized growth,"S. cerevisiae deletion strains, locus YNL233W, strain BNI4, active compounds read low",0.978
same,normalized growth,"S. cerevisiae deletion strains, locus YNL248C, strain rpa49, active compounds read low",0.836 (active)
same,normalized growth,"S. cerevisiae deletion strains, locus YNL250W, strain rad50, active compounds read low",0.986
same,normalized growth,"S. cerevisiae deletion strains, locus YNL271C, strain bni1, active compounds read low",0.986
same,normalized growth,"S. cerevisiae deletion strains, locus YNL298W, strain CLA4, active compounds read low",0.988
same,normalized growth,"S. cerevisiae deletion strains, locus YNL307C, strain MCK1, active compounds read low",0.96
same,normalized growth,"S. cerevisiae deletion strains, locus YNL322C, strain KRE1 (second series), active compounds read low",1.02
same,normalized growth,"S. cerevisiae deletion strains, locus YNL322C, strain KRE1, active compounds read low",1.01
same,normalized growth,"S. cerevisiae deletion strains, locus YNR049C, strain mso1, active compounds read low",1.01
same,normalized growth,"S. cerevisiae deletion strains, locus YNR052C, strain pop2, active compounds read low",0.971
same,normalized growth,"S. cerevisiae deletion strains, locus YOL006C, strain TOP1, active compounds read low",0.417 (active)
same,normalized growth,"S. cerevisiae deletion strains, locus YOL012C, strain htz1",0.791
same,normalized growth,"S. cerevisiae deletion strains, locus YOL147C, strain pex11, active compounds read low",0.999
same,normalized growth,"S. cerevisiae deletion strains, locus YOR001W, strain rrp6, active compounds read low",0.951
same,normalized growth,"S. cerevisiae deletion strains, locus YOR061W, strain CKA2, active compounds read low",1.01
same,normalized growth,"S. cerevisiae deletion strains, locus YOR069W, strain VPS5, active compounds read low",1
same,normalized growth,"S. cerevisiae deletion strains, locus YOR070C, strain gyp1, active compounds read low",0.974
same,normalized growth,"S. cerevisiae deletion strains, locus YOR080W, strain dia2, active compounds read low",0.994
same,normalized growth,"S. cerevisiae deletion strains, locus YOR083W, strain WHI5, active compounds read low",0.93
same,normalized growth,"S. cerevisiae deletion strains, locus YOR106W, strain vam3, active compounds read low",0.914
same,normalized growth,"S. cerevisiae deletion strains, locus YOR136W, strain idh2, active compounds read low",0.991
same,normalized growth,"S. cerevisiae deletion strains, locus YOR144C, strain elg1, active compounds read low",1
same,normalized growth,"S. cerevisiae deletion strains, locus YOR184W, strain ser1, active compounds read low",0.999
same,normalized growth,"S. cerevisiae deletion strains, locus YOR231W, strain MKK1, active compounds read low",0.991
same,normalized growth,"S. cerevisiae deletion strains, locus YOR265W, strain rbl2, active compounds read low",0.998
same,normalized growth,"S. cerevisiae deletion strains, locus YOR270C, strain vph1, active compounds read low",0.616 (active)
same,normalized growth,"S. cerevisiae deletion strains, locus YOR290C, strain snf2, active compounds read low",0.957
same,normalized growth,"S. cerevisiae deletion strains, locus YOR316C, strain cot1, active compounds read low",0.993
same,normalized growth,"S. cerevisiae deletion strains, locus YPL051W, strain arl3, active compounds read low",0.94
same,normalized growth,"S. cerevisiae deletion strains, locus YPL055C, strain LGE1, active compounds read low",0.782
same,normalized growth,"S. cerevisiae deletion strains, locus YPL078C, strain atp4, active compounds read low",0.916
same,normalized growth,"S. cerevisiae deletion strains, locus YPL106C, strain sse1, active compounds read low",1.02
same,normalized growth,"S. cerevisiae deletion strains, locus YPL240C, strain hsp82, active compounds read low",0.992
same,normalized growth,"S. cerevisiae deletion strains, locus YPL241C, strain CIN2, active compounds read low",0.999
same,normalized growth,"S. cerevisiae deletion strains, locus YPL256C, strain CLN2, active compounds read low",0.979
same,normalized growth,"S. cerevisiae deletion strains, locus YPR119W, strain clb2, active compounds read low",0.998
same,normalized growth,"S. cerevisiae deletion strains, locus YPR141C, strain kar3, active compounds read low",0.997
same,normalized growth,"S. cerevisiae deletion strains, locus YPR163C, strain tif3, active compounds read low",0.975
same,normalized growth,"S. cerevisiae deletion strains, locus YPR167C, strain met16, active compounds read low",0.991
same,normalized growth,"S. cerevisiae deletion strains, strain wtn01, active compounds read low",0.959
same,normalized growth,"S. cerevisiae strains, strain wild type, active compounds read low",0.99
